Measured values from the supplement of paper PMC8728848.
Shown is part of a subset that was picked to be rich in the strongest signals.

How the values were obtained:
Assay in all cases: glycan array binding signal (z-score within array); higher = stronger binding
Settings in all cases: glycan notation: IUPAC condensed, linker removed
[1] = target: Fuc(a1-2)Gal(b1-3)GlcNAc(b1-2)Man(a1-3)[Fuc(a1-2)Gal(b1-3)GlcNAc(b1-2)Man(a1-6)]Man(b1-4)GlcNAc(b1-4)GlcNAc
Method in brief: (§1)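 Arrays were curated from the Consortium for Functional Glycomics database, 3228 in total, and kept only where the protein sequence was available. Binding is expressed as a within-array Z-score. This score was averaged across arrays of the same protein sequence at different concentrations or buffers and across linkers, and negative values can be read as non-binding.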

Fuc(a1-2)Gal(b1-4)Glc = target: Fuc(a1-2)Gal(b1-4)Glc
Method in brief: as §1

[2] = target: Fuc(a1-2)Gal(b1-4)GlcNAc(b1-3)[Fuc(a1-2)Gal(b1-4)GlcNAc(b1-6)]GalNAc
Method in brief: as §1

[3] = target: Fuc(a1-2)Gal6S(b1-3)GlcNAc6S
Method in brief: as §1

[4] = target: Fuc(a1-2)[Gal(a1-3)]Gal(b1-4)[Fuc(a1-3)]GlcNAc
Method in brief: as §1

[5] = target: Fuc(a1-2)[GalNAc(a1-3)]Gal(b1-3)GlcNAc(b1-3)GalNAc
Method in brief: as §1

[6] = target: Fuc(a1-2)[GalNAc(a1-3)]Gal(b1-4)Glc
Method in brief: as §1

[7] = target: Fuc(a1-2)[GalNAc(a1-4)]Gal(b1-4)GlcNAc
Method in brief: as §1

[8] = target: Fuc(a1-3)[Gal(b1-4)]GlcNAc(b1-6)GalNAc
Method in brief: as §1

[9] = target: Gal(b1-4)GlcNAc(b1-2)Man(a1-3)[Gal(b1-4)GlcNAc(b1-2)Man(a1-6)]Man(b1-4)GlcNAc(b1-4)[Fuc(a1-6)]GlcNAc
Method in brief: as §1

[10] = target: Gal(b1-4)GlcNAc(b1-2)Man(a1-3)[GlcNAc(b1-4)][Gal(b1-4)GlcNAc(b1-2)Man(a1-6)]Man(b1-4)GlcNAc(b1-4)GlcNAc
Method in brief: as §1

[11] = target: Gal(b1-4)GlcNAc(b1-2)[Gal(b1-4)GlcNAc(b1-6)]Man(a1-6)[GlcNAc(b1-4)][Gal(b1-4)GlcNAc(b1-2)Man(a1-3)]Man(b1-4)GlcNAc(b1-4)GlcNAc
Method in brief: as §1

[12] = target: Gal(b1-4)GlcNAc(b1-3)Gal(b1-4)GlcNAc(b1-2)[Gal(b1-4)GlcNAc(b1-3)Gal(b1-4)GlcNAc(b1-6)]Man(a1-6)[Gal(b1-4)GlcNAc(b1-3)Gal(b1-4)GlcNAc(b1-2)Man(a1-3)]Man(b1-4)GlcNAc(b1-4)GlcNAc
Method in brief: as §1

[13] = target: Gal(b1-4)GlcNAc(b1-3)Gal(b1-4)GlcNAc(b1-3)Gal(b1-4)GlcNAc
Method in brief: as §1

[14] = target: Gal(b1-4)GlcNAc(b1-3)Gal(b1-4)GlcNAc(b1-3)Gal(b1-4)GlcNAc(b1-3)Gal(b1-4)GlcNAc(b1-2)Man(a1-3)[Gal(b1-4)GlcNAc(b1-3)Gal(b1-4)GlcNAc(b1-3)Gal(b1-4)GlcNAc(b1-3)Gal(b1-4)GlcNAc(b1-2)Man(a1-6)]Man(b1-4)GlcNAc(b1-4)[Fuc(a1-6)]GlcNAc
Method in brief: as §1

[15] = target: Gal(b1-4)GlcNAc(b1-3)[Gal(b1-4)GlcNAc(b1-6)]Gal(b1-4)GlcNAc
Method in brief: as §1

[16] = target: Gal(b1-4)GlcNAc(b1-3)[GlcNAc(b1-6)]Gal(b1-4)GlcNAc
Method in brief: as §1

[17] = target: GalNAc(b1-3)Gal(a1-4)Gal(b1-4)GlcNAc
Method in brief: as §1

GlcA(b1-6)Gal = target: GlcA(b1-6)Gal
Method in brief: as §1

[18] = target: GlcNAc(b1-3)Gal(b1-3)GalNAc
Method in brief: as §1

[19] = target: GlcNAc(b1-3)Gal(b1-4)GlcNAc(b1-3)Gal(b1-4)GlcNAc(b1-2)Man(a1-3)[GlcNAc(b1-3)Gal(b1-4)GlcNAc(b1-3)Gal(b1-4)GlcNAc(b1-2)Man(a1-6)]Man(b1-4)GlcNAc(b1-4)GlcNAc
Method in brief: as §1

[20] = target: GlcNAc(b1-3)Gal(b1-4)GlcNAc(b1-3)Gal(b1-4)GlcNAc(b1-3)Gal(b1-4)GlcNAc(b1-2)[GlcNAc(b1-3)Gal(b1-4)GlcNAc(b1-3)Gal(b1-4)GlcNAc(b1-3)Gal(b1-4)GlcNAc(b1-6)]Man(a1-6)[GlcNAc(b1-3)Gal(b1-4)GlcNAc(b1-3)Gal(b1-4)GlcNAc(b1-3)Gal(b1-4)GlcNAc(b1-2)Man(a1-3)]Man(b1-4)GlcNAc(b1-4)[Fuc(a1-6)]GlcNAc
Method in brief: as §1

[21] = target: GlcNAc(b1-4)GlcNAc(b1-4)GlcNAc(b1-4)GlcNAc(b1-4)GlcNAc(b1-4)GlcNAc
Method in brief: as §1

[22] = target: Man(a1-3)[Man(a1-6)]Man(a1-6)[Man(a1-3)]Man
Method in brief: as §1

[23] = target: Neu5Ac(a2-3)Gal(b1-4)GlcNAc(b1-2)Man
Method in brief: as §1

[24] = target: Neu5Ac(a2-3)Gal(b1-4)GlcNAc(b1-3)Gal(b1-3)GlcNAc
Method in brief: as §1

[25] = target: Neu5Ac(a2-3)Gal(b1-4)GlcNAc(b1-3)Gal(b1-4)GlcNAc(b1-3)Gal(b1-4)GlcNAc
Method in brief: as §1

[26] = target: Neu5Ac(a2-3)Gal(b1-4)GlcNAc(b1-3)Gal(b1-4)GlcNAc(b1-3)GalNAc
Method in brief: as §1

[27] = target: Neu5Ac(a2-3)Gal(b1-4)[Fuc(a1-3)]GlcNAc(b1-6)[Neu5Ac(a2-3)Gal(b1-3)]GalNAc
Method in brief: as §1

[28] = target: Neu5Ac(a2-6)Gal(b1-4)GlcNAc(b1-3)Gal(b1-4)GlcNAc(b1-6)[Gal(b1-3)]GalNAc
Method in brief: as §1

[29] = target: Neu5Ac(a2-6)Gal(b1-4)GlcNAc(b1-6)GalNAc
Method in brief: as §1

[30] = target: Neu5Ac(a2-8)Neu5Ac(a2-8)Neu5Ac(a2-3)Gal(b1-4)Glc
Method in brief: as §1

[31] = target: Neu5Ac(b2-6)Gal(b1-4)GlcNAc
Method in brief: as §1

[32] = target: Neu5Ac9Ac(a2-3)Gal(b1-3)GlcNAc
Method in brief: as §1

[33] = target: Neu5Gc(a2-3)Gal(b1-4)[Fuc(a1-3)]GlcNAc
Method in brief: as §1

Neu5Gc(a2-6)GalNAc = target: Neu5Gc(a2-6)GalNAc
Method in brief: as §1

B1: truncCC1G-10077 (Coprinopsis cinerea) (protein)
chain: MHHHHHHHHPLPSPGPGWVLIQNGGTGKFLCSTPSGDIGTADGPETVYDYSVQWRFIQREYTGVYHVVNRATGAYLRQIGTSMPSIGLAEENDDELKDWWMLETYDNSEIGLASIISRWTGNVLDHYGGVSVQALDNNTENSYRSWAIIPARDWLTSFSLVNGQGGLCLAAQYAREETRLSTTANVNDFHAQWVFRKPSGSSGYTIQNKYNNHYVGGTSARWELVVCCNKYFGIRNTSTQKYLAIEDGQVTFQDQDMTDRKQCWELCSGRATDTSGNDYDLIYMDDDLLEVMIPWVGDKQGDLKHYIEKRATKKPPKDKGGWQLPAAGLIKKPKFNDIRQLLQELIEQWEWDVVNEEREQIQTLVSIDEAEARRLLGRRPHPDIVAAYQRSRSSTLFRIDRQGYFNIAGDRYVNIQGQYGDDSYFHIALPVGVRFGREQIRRFLRDSLDRSTSVTITPTTCKPPSGGPDYNRDPDSDGDNSWIKWTIAVVGTSAIKHSEL
glycan array binding signal (z-score) [1]: 3.72
glycan array binding signal (z-score) (Fuc(a1-2)Gal(b1-4)Glc): -0.216
glycan array binding signal (z-score) [2]: 2.81
glycan array binding signal (z-score) [3]: 0.519
glycan array binding signal (z-score) [4]: 1.66
glycan array binding signal (z-score) [5]: 3.65
glycan array binding signal (z-score) [6]: -0.829
glycan array binding signal (z-score) [7]: -0.664
glycan array binding signal (z-score) [8]: 3.46
glycan array binding signal (z-score) [9]: 3.13
glycan array binding signal (z-score) [10]: 0.359
glycan array binding signal (z-score) [11]: -0.119
glycan array binding signal (z-score) [12]: 3.74
glycan array binding signal (z-score) [13]: -0.532
glycan array binding signal (z-score) [14]: 0.374
glycan array binding signal (z-score) [15]: -0.821
glycan array binding signal (z-score) [16]: -1.04
glycan array binding signal (z-score) [17]: -0.242
glycan array binding signal (z-score) (GlcA(b1-6)Gal): 4.61
glycan array binding signal (z-score) [18]: -0.15
glycan array binding signal (z-score) [19]: 1.17
glycan array binding signal (z-score) [20]: 0.218
glycan array binding signal (z-score) [21]: -0.144
glycan array binding signal (z-score) [22]: 0.384
glycan array binding signal (z-score) [23]: 2.91
glycan array binding signal (z-score) [24]: -0.855
glycan array binding signal (z-score) [25]: -1.07
glycan array binding signal (z-score) [26]: 0.244
glycan array binding signal (z-score) [27]: 3.72
glycan array binding signal (z-score) [28]: 0.521
glycan array binding signal (z-score) [29]: 3.21
glycan array binding signal (z-score) [30]: 0.249
glycan array binding signal (z-score) [31]: -1.25
glycan array binding signal (z-score) [32]: -1.02
glycan array binding signal (z-score) [33]: 3.02
glycan array binding signal (z-score) (Neu5Gc(a2-6)GalNAc): -0.873
